# Results published in ChEMBL document CHEMBL2218924, “A broad activity screen in support of a chemogenomic map for kinase signalling research and drug discovery” (Biochem J, 2013).
# Assays:
# [1] = biological target: T1, Ephrin type-A receptor 3 (Homo sapiens) (UniProt P29320); details: at 10 µM
# T1 sequence (whole entry): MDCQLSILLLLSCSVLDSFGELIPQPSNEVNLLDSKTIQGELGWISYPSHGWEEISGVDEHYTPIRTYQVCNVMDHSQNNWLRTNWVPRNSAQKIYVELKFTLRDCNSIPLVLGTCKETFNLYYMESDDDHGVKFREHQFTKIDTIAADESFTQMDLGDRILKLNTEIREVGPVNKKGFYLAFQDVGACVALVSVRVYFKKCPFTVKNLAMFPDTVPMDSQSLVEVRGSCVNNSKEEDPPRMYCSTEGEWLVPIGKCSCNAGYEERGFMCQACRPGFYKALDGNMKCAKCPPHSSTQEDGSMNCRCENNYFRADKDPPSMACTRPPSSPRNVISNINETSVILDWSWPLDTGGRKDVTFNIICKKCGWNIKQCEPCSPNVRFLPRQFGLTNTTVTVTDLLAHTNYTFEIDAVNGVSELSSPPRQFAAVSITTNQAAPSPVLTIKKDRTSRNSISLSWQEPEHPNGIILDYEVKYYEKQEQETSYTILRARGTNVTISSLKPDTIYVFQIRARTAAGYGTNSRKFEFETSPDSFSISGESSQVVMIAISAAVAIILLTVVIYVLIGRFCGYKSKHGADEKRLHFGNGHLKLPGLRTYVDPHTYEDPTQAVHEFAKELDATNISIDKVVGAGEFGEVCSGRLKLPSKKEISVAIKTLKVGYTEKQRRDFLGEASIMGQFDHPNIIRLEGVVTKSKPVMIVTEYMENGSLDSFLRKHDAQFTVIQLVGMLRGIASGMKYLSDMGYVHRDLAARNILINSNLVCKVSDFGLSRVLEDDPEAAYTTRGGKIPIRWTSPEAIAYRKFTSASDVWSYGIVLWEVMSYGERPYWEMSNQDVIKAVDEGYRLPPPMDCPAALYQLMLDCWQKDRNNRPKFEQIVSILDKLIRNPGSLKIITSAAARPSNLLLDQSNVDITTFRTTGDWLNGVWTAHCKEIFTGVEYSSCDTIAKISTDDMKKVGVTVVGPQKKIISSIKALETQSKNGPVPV
# [2] = biological target: Ephrin type-A receptor 4 (Homo sapiens) (UniProt P54764); details: at 1 µM
# [3] = biological target: Ephrin type-A receptor 4 (Homo sapiens) (UniProt P54764); details: at 10 µM
# [4] = biological target: Ephrin type-A receptor 5 (Homo sapiens) (UniProt P54756); details: at 1 µM
# [5] = biological target: Ephrin type-A receptor 5 (Homo sapiens) (UniProt P54756); details: at 10 µM
# [6] = biological target: Ephrin type-A receptor 7 (Homo sapiens) (UniProt Q15375); details: at 1 µM
# [7] = biological target: Ephrin type-A receptor 7 (Homo sapiens) (UniProt Q15375); details: at 10 µM
# [8] = biological target: T2, Ephrin type-A receptor 8 (Homo sapiens) (UniProt P29322); details: at 1 µM
# T2 sequence (whole entry): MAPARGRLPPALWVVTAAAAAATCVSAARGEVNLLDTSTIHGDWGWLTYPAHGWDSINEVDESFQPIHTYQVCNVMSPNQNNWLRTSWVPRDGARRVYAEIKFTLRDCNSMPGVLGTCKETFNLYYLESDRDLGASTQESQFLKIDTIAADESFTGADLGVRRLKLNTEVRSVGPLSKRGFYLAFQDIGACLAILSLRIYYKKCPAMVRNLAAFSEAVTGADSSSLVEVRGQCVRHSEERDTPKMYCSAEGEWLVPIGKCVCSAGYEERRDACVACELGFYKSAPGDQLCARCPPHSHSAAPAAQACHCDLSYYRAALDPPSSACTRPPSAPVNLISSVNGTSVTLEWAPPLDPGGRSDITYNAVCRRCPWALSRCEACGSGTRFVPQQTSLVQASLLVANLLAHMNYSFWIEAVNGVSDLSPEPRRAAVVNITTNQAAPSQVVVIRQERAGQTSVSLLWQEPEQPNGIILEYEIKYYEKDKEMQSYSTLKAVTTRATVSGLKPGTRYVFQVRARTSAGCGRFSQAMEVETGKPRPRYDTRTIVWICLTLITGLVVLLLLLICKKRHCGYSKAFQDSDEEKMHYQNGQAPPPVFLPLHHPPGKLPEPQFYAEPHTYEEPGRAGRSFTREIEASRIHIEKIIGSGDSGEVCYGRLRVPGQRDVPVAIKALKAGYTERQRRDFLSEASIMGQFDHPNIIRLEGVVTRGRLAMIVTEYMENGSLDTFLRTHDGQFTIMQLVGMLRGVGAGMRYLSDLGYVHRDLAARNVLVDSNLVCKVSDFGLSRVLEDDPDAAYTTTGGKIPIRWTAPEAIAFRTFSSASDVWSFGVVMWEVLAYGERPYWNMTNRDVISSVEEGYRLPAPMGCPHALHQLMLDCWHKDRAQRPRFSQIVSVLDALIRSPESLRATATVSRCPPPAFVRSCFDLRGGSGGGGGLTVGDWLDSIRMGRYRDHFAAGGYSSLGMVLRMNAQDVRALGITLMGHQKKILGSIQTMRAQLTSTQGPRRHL
# [9] = biological target: T2, Ephrin type-A receptor 8 (Homo sapiens); details: at 10 µM
# [10] = biological target: T3, Ephrin type-B receptor 1 (Homo sapiens) (UniProt P54762); details: at 1 µM
# T3 sequence (whole entry): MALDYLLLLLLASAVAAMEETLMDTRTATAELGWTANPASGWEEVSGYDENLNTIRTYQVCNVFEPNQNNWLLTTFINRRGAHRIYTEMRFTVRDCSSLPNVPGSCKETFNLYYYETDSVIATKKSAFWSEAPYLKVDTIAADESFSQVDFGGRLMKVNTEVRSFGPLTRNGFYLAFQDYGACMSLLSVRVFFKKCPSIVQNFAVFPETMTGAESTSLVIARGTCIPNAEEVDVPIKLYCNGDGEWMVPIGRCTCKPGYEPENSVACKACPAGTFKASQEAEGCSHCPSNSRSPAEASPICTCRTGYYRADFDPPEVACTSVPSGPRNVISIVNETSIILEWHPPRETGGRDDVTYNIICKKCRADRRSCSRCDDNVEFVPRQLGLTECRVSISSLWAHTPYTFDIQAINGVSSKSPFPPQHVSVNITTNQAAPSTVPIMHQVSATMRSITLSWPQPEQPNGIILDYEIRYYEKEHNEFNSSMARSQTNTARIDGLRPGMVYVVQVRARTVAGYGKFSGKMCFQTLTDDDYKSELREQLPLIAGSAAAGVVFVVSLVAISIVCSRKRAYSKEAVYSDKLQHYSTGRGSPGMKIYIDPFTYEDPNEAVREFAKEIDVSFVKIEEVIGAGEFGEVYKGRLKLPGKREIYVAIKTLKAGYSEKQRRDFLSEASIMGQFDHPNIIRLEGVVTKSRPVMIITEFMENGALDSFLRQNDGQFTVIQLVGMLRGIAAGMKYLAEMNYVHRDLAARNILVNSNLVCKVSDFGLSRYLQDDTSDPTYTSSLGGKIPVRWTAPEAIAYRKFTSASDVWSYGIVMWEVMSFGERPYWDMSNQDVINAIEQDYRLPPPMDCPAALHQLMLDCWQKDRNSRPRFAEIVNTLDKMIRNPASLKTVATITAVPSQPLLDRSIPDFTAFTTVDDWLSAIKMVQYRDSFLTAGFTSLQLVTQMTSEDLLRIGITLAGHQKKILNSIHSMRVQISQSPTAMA
# Ephrin type-A receptor 5 (Homo sapiens), sequence (P54756 whole entry): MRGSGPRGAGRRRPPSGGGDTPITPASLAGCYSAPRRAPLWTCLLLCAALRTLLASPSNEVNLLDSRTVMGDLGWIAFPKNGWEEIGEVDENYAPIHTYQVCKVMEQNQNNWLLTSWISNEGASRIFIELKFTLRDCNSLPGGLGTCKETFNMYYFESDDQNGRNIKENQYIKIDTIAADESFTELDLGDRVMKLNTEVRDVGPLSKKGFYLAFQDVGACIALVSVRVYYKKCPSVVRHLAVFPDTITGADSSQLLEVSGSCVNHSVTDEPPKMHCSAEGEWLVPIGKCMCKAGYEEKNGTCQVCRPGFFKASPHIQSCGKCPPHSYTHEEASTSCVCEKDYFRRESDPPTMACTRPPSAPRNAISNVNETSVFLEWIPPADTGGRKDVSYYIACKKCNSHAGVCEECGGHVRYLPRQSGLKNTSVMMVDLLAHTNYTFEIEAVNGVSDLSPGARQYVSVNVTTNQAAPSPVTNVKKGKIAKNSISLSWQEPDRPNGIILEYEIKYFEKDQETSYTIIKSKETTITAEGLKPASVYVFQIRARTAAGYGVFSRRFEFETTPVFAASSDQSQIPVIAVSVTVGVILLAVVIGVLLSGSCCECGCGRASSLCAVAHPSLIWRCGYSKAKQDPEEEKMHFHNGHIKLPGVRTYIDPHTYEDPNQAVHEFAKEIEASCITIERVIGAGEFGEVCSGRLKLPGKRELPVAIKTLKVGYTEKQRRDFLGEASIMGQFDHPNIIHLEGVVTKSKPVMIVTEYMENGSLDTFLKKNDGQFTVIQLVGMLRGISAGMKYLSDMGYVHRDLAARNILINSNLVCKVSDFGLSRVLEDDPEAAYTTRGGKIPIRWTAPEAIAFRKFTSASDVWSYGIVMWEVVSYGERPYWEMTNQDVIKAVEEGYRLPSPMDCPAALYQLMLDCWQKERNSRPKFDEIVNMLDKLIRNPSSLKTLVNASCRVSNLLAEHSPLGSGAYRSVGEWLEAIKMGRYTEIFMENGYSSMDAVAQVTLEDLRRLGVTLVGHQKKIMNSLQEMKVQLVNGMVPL
# Ephrin type-A receptor 4 (Homo sapiens), sequence (P54764 whole entry): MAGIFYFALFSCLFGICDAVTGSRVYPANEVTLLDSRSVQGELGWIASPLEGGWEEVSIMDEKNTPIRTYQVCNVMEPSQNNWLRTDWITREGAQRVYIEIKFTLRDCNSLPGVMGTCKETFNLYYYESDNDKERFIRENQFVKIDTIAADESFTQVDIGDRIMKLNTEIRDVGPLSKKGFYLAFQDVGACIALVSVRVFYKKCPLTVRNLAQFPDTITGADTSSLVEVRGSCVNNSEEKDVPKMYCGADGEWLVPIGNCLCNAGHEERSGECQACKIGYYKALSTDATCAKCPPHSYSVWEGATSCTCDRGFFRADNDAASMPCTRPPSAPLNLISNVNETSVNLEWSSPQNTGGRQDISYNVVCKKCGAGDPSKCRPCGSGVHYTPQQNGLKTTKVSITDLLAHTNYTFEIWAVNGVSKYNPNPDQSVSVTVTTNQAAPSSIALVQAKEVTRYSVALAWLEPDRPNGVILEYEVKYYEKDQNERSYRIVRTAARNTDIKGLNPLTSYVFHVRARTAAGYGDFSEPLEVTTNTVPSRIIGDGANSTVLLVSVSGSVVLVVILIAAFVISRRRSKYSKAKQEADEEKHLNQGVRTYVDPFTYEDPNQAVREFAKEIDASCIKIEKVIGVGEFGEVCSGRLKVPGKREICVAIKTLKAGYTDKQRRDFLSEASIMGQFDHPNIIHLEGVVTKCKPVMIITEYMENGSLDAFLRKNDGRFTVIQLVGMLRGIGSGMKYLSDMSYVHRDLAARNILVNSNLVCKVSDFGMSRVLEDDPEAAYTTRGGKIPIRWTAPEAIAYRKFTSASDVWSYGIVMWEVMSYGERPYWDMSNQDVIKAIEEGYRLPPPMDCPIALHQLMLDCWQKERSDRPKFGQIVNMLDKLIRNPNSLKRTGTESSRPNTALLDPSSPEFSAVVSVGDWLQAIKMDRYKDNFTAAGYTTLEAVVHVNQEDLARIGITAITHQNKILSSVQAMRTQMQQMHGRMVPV
# Ephrin type-A receptor 7 (Homo sapiens), sequence (Q15375 28-998 limits assumed): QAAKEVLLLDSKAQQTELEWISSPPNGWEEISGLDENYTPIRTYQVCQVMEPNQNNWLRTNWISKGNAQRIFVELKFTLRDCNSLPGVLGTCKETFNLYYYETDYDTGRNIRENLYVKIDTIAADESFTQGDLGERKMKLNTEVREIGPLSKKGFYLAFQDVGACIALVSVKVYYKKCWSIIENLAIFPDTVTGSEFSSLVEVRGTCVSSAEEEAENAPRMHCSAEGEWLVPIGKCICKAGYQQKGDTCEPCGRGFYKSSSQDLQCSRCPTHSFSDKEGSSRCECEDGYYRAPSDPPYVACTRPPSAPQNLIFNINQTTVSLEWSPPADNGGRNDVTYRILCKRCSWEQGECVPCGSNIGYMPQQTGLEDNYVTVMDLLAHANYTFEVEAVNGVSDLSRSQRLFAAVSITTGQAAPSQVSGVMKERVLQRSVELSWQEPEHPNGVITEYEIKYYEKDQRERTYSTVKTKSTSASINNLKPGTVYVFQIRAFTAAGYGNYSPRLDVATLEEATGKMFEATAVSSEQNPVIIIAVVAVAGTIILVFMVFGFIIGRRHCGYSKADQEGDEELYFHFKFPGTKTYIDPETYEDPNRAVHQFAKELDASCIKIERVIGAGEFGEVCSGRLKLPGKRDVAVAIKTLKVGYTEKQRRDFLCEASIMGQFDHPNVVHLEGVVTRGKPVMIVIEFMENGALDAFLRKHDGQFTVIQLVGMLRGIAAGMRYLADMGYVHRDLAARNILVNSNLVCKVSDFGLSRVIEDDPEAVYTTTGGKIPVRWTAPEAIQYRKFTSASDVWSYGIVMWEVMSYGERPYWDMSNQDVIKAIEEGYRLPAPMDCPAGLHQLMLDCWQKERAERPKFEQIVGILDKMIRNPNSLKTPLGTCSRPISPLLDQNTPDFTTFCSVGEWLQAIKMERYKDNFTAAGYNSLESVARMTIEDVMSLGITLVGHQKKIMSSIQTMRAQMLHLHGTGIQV
smiles,measurement,setting,value
Cn1cnc2cc3c(Nc4cccc(Br)c4)ncnc3cc21,residual activity,[1],30%
same,residual activity,[2],106%
same,residual activity,[3],88%
same,residual activity,[4],82%
same,residual activity,[5],40%
same,residual activity,[6],77%
same,residual activity,[7],39%
same,residual activity,[8],86%
same,residual activity,[9],63%
same,residual activity,[10],70%
